Here are results for five compounds from PubChem BioAssay.

The source made the active and inactive calls.

Assay [1] deals with PRMT1 (protein arginine N-methyltransferase 1). Kind of assay: PRMT1 binders on small-molecule microarrays, primary screen, biochemical, small-molecule microarray, 635 nm fluorescence (AID 1088).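 Note: binding of Prmt1 protein to compounds spotted on small-molecule microarray slides.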 The conditions noted are these: small-molecule microarray binding, higher = more signal.
A short description of assay [2]: yeast growth modulation, basal conditions, primary screen, YJM789 clinical isolate, OD600, 24 h (AID 1089).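 Note: growth of clinical yeast isolate S. cerevisiae YJM 789 seeded 1000 cells per well; test concentration not given here.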 The conditions noted are these: S. cerevisiae YJM789 growth, higher = more signal, called active from +8 up or from −8 down.
Assay [3] in a line: fission yeast growth modulation, primary screen, strain 972, OD600, 24 h, no modulator (AID 1090).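 Note: basal condition with compound alone and no growth modifier present; test concentration not given here.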 The conditions noted are these: S. pombe 972 growth, higher = more signal, called active from +8 up or from −8 down.
A short description of assay [4]: S. cerevisiae growth modulation with rapamycin, primary screen, strain BY4716, OD600, 96 h (AID 1091). Note: test concentration not given here. Conditions: higher = more signal, called active from +8 up or from −8 down.
The target in assay [5] is Torsin-1A-interacting protein 2 (Homo sapiens) (UniProt Q8NFQ8). Kind of assay: LULL1 binders on small-molecule microarray, primary screen, cell lysate, human LULL1 lysate, 635/667 nm fluorescence (AID 1092).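 Note: probe is lysate of COS7 cells overexpressing human LULL1; score merges per-feature 667 nm fluorescence with signal-to-noise.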 Conditions: hLULL1 lysate binding, 635 nm fluorescence, higher = more signal.
Torsin-1A-interacting protein 2 (Homo sapiens), sequence (Q8NFQ8 whole entry, looked up): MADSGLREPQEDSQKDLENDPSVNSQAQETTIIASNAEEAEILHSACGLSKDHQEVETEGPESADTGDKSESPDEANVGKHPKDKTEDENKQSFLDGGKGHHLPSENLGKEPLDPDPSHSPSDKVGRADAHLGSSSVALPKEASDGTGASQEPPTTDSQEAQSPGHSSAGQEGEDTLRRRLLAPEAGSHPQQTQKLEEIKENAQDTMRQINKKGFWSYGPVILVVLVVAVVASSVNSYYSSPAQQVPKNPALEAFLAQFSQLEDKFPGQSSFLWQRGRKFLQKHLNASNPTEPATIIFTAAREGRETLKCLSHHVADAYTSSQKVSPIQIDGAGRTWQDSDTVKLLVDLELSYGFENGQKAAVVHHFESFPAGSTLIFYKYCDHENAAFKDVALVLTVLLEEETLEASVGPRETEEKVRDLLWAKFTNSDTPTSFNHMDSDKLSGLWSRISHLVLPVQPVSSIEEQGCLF
The nature of assay [6]: E. coli growth modulation, two-sided OD650, primary screen, E. coli filamentation project, strain DRC41, 24 h (AID 1093).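 Note: MC1000 strain lacking acrAB efflux and sulA so SOS filamentation is blocked; test concentration not given here.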 The conditions noted are these: OD650, 24 h, higher = more signal, called active from +8 up or from −8 down.
Assay [7] is described as follows: small-molecule microarray binders of probe aLefty2, primary screen, biochemical, biotinylated probe, 635/667 nm fluorescence (AID 1094).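 Note: score merges spot fluorescence near 667 nm with spot signal-to-noise ratio.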 The conditions noted are these: higher = more signal.
Assay [8] relates to Noggin (protein binding on small-molecule microarray). Kind of assay: Noggin binders on small-molecule microarray, primary screen, biochemical, 635/667 nm fluorescence (AID 1095).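 Note: score merges 667 nm feature fluorescence with signal to noise over triplicate slides.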 The conditions noted are these: 635 nm fluorescence, higher = more signal.
The target of assay [9] is Neurogenic locus notch homolog protein 3 (Homo sapiens) (UniProt Q9UM47). The experiment in a line: NOTCH3 binders on small-molecule microarray, primary screen, biochemical, 635/667 nm fluorescence (AID 1096). Conditions: NOTCH3 binding, 635 nm fluorescence, higher = more signal.
Neurogenic locus notch homolog protein 3 (Homo sapiens), sequence (Q9UM47 whole entry, looked up): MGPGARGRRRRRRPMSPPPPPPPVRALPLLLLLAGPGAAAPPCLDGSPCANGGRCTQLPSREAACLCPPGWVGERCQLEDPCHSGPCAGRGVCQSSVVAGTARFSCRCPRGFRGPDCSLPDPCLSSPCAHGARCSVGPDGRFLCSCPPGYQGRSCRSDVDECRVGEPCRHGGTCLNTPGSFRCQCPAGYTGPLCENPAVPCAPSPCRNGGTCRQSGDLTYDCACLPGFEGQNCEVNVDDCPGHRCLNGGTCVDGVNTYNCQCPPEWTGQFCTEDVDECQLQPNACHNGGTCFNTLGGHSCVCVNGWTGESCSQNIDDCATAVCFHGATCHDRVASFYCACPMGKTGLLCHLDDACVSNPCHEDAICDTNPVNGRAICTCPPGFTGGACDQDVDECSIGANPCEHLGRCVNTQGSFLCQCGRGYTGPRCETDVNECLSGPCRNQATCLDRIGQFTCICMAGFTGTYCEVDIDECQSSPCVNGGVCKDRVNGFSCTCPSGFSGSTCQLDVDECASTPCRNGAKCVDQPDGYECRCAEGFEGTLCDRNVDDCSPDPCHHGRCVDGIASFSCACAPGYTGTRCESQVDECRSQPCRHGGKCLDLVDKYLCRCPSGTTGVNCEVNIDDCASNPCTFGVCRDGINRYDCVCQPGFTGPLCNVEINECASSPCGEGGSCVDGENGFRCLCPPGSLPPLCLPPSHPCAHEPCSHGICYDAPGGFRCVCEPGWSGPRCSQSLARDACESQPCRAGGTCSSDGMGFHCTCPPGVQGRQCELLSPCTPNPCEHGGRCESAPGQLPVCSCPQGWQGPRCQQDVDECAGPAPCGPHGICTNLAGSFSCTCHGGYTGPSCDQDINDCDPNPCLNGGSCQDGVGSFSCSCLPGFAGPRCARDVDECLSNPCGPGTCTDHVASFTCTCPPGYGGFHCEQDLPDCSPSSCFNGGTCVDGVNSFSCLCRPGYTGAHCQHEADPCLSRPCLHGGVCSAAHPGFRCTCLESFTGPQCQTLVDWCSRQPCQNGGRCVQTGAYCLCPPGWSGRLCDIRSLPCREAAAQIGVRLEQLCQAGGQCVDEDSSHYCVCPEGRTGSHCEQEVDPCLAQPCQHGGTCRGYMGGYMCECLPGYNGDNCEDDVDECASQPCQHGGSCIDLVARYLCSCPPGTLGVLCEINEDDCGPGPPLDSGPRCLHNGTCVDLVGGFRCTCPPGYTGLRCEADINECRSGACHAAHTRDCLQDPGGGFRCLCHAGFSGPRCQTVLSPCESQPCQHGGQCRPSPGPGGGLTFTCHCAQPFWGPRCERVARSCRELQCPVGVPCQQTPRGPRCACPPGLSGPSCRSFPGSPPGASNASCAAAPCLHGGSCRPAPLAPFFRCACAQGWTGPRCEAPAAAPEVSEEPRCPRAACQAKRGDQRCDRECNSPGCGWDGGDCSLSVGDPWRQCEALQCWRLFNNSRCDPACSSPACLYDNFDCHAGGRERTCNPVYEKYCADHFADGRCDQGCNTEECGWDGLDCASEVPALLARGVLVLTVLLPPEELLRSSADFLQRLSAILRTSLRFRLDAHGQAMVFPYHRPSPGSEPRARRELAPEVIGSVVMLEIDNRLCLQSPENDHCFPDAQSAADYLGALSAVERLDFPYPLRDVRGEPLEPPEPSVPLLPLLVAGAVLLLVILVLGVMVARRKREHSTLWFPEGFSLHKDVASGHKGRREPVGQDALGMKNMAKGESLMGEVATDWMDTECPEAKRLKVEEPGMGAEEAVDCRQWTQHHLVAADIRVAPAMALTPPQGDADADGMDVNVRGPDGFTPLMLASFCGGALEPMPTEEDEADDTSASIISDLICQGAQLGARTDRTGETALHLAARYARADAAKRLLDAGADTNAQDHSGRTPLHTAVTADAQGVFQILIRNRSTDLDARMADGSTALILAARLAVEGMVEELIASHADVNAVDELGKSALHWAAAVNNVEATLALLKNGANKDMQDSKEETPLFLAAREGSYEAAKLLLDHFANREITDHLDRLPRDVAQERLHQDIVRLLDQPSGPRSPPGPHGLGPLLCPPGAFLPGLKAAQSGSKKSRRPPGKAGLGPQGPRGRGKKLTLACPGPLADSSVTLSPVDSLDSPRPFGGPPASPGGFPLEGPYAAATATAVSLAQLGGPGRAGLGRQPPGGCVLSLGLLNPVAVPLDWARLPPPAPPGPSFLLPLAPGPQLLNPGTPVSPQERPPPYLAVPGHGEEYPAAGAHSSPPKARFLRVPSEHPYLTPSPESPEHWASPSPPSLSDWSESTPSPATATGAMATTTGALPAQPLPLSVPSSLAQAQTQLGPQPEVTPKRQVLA
Assay [10] in a line: small-molecule microarray binders of probe aEGFR, primary screen, biochemical, biotinylated probe, 635/667 nm fluorescence (AID 1097).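 Note: probe is a biotinylated anti-EGFR antibody binding compounds printed on slides; score combines fluorescence near 667 nm and signal to noise of each spot.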 The conditions noted are these: higher = more signal.
For assay [11], the system named is Plasmodium falciparum Sir2 (PF13_0152, Sir2A). Kind of assay: pfSir2 binders on small-molecule microarrays, primary screen, biochemical, small-molecule microarray, 635 nm fluorescence (AID 1098).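 Note: score merges spot fluorescence intensity with its signal-to-noise ratio.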 The conditions noted are these: small-molecule microarray binding, fluorescence 635 nm; higher = more signal.
Assay [12] in a line: small-molecule microarray binders of probe aDKK1, primary screen, biochemical, biotinylated probe, 635/667 nm fluorescence (AID 1099).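 Note: score merges 667nm spot fluorescence with signal to noise across triplicate slides; reference of the scale not given here.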 Conditions: higher = more signal.
The nature of assay [13]: small-molecule microarray binders of probe aCHRDL2, primary screen, biochemical, biotinylated probe, 635/667 nm fluorescence (AID 1100). The conditions noted are these: higher = more signal.
Assay [14] is described as follows: splicing luciferase reporter signal modulators, primary screen, spliceosome inhibition project, cell-based, HEK293, splice +/- reporter (AID 1101).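 Note: HEK293 cells carrying a splicing-competent luciferase reporter gene; test concentration not given here.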 Conditions: luminescence, 24 h, higher = more signal, called active from +8 up or from −8 down. On the technique in general: A reporter such as luciferase makes a cellular process visible.
The target of assay [15] is Fibroblast growth factor 10 (Homo sapiens) (UniProt O15520). Kind of assay: FGF10 binders on small-molecule microarrays, primary screen, biochemical, small-molecule microarray, 635 nm fluorescence (AID 1102). The conditions noted are these: FGF10 binding, fluorescence 635 nm, higher = more signal.
Fibroblast growth factor 10 (Homo sapiens), sequence (O15520 whole entry, looked up): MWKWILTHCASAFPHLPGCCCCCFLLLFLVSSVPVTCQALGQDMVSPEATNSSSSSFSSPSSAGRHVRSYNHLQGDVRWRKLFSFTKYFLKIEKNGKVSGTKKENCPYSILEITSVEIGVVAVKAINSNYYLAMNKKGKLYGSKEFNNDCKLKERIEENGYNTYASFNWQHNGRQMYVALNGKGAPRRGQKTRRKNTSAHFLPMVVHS
Assay [16] concerns glycogen synthase kinase-3 (GSK3A per assay name; protocol says GSK3B). Kind of assay: GSK3 binders on small-molecule microarrays, primary screen, biochemical, small-molecule microarray, 635 nm fluorescence, GSK3A (AID 1103). Note: the record names both GSK3A and GSK3B. Conditions: small-molecule microarray binding, fluorescence 635 nm; higher = more signal.
The target of assay [17] is Epidermal growth factor receptor (Homo sapiens) (UniProt P00533). Kind of assay: EGFR binders on small-molecule microarrays, primary screen, biochemical, small-molecule microarray, 635 nm fluorescence (AID 1104).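 Note: score merges 667 nm emission intensity with spot signal to noise over triplicate slides.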 The conditions noted are these: EGFR binding, higher = more signal.
Epidermal growth factor receptor (Homo sapiens), sequence (P00533 whole entry, looked up): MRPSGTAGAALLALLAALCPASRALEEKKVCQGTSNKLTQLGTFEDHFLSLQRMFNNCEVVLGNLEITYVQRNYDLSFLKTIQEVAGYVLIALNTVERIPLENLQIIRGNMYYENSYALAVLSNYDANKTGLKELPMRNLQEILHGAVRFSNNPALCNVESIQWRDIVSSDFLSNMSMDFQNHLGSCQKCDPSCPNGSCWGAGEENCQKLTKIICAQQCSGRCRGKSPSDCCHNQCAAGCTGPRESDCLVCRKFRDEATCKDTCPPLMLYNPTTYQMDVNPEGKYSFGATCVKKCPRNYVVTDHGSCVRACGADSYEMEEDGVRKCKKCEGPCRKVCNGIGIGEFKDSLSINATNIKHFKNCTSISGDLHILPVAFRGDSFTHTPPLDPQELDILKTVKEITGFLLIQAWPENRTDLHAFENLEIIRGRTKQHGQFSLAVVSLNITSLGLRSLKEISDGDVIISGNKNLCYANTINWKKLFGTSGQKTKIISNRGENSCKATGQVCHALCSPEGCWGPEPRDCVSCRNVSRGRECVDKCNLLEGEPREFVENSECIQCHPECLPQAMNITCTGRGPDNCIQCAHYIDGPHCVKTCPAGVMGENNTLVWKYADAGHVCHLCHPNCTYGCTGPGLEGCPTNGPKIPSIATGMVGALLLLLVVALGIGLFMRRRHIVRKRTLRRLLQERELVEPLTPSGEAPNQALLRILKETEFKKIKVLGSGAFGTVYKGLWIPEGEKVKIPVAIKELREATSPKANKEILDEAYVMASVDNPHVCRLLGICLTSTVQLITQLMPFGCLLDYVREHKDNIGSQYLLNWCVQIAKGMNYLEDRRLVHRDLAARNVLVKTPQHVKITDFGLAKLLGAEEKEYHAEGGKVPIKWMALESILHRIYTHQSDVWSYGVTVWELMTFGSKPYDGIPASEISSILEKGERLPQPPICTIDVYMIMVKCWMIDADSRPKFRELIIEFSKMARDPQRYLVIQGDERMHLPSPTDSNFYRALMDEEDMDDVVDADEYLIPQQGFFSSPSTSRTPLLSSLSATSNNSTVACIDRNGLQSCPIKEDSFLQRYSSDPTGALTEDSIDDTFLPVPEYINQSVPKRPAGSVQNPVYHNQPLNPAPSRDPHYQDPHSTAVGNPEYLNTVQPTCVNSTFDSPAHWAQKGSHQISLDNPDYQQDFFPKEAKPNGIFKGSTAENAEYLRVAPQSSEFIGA
In assay [18] the target is Follistatin-related protein 3 (Homo sapiens) (UniProt O95633). The experiment in a line: FSTL3 binders on small-molecule microarrays, primary screen, biochemical, small-molecule microarray, 635 nm fluorescence (AID 1105).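 Note: score merges emission near 667 nm and signal to noise per printed spot across three slides.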 The conditions noted are these: FSTL3 binding, higher = more signal.
Follistatin-related protein 3 (Homo sapiens), sequence (O95633 whole entry, looked up): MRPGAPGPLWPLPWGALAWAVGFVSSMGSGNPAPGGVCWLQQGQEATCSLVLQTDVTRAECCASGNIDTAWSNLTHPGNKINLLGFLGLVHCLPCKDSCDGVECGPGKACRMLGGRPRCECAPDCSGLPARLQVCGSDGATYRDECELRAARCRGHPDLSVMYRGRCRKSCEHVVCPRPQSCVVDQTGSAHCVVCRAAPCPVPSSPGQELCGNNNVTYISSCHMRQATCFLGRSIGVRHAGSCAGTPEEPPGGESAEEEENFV
Assay [19] has as its target Dickkopf-related protein 1 (Homo sapiens) (UniProt O94907). The experiment in a line: DKK1 binders on small-molecule microarrays, primary screen, biochemical, small-molecule microarray, 635 nm fluorescence scan (AID 1106).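 Note: score merges emission near 667 nm with signal to noise over three replicate slides.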 The conditions noted are these: DKK1 binding, higher = more signal.
Assay [20] relates to Inhibin beta A chain (activin A). The experiment in a line: INHBA (activin A) binders on microarrays, primary screen, biochemical, small-molecule microarray, 635 nm fluorescence scan (AID 1107).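 Note: mouse activin A protein probed at 4.33 µg/mL on printed slides; score merges bound-protein fluorescence near 667 nm with spot signal-to-noise.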 The conditions noted are these: small-molecule microarray binding, higher = more signal.

Dickkopf-related protein 1 (Homo sapiens), sequence (O94907 whole entry, looked up): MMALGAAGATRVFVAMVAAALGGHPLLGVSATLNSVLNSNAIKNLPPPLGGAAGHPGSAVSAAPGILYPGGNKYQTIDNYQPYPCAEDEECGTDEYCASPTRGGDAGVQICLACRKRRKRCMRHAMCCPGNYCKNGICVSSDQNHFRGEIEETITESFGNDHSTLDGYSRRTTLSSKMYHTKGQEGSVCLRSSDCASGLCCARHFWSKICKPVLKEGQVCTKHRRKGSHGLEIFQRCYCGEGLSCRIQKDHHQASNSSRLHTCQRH

For the compound `C=CCOC(=O)[C@H]1[C@@H]2C(=O)O[C@@H](c3ccccc3)[C@@H](c3ccccc3)N2[C@@H](c2ccc(OCCOC(=O)[C@H]3C[C@H]4C(=O)N[C@@H](Cc5ccccc5)C(=O)N4[C@H]3c3ccc(O)cc3)cc2)[C@]12C(=O)Nc1ccccc12`, the composite z-score in assay [1] was 1.55; in assay [5], 2.4; in [7] it was -0.0174; in assay [8] it was 1.6; in assay [9] it was 1.06; in assay [10], 0.0499. The composite z-score in assay [11] is 1.4; in assay [12], -0.206; in assay [13], -0.361; in assay [15], 1.15; in [16], 1.18; in assay [17], 0.892. Further, the composite z-score in [18] was 1.22; in assay [19] it was 1.06; in assay [20] it was -1.01. Further, the z-score was 1.44 (inactive) in assay [2]; 1.14 (inactive) in assay [3]; 4.4 (inactive) in assay [4]; 1.37 (inactive) in assay [6]; 0.72 (inactive) in assay [14].

For `O=C1[C@H]2[C@H]3[C@H](O)[C@H](O)CC(=NO[C@@H]4O[C@H](CO)[C@@H](O)[C@H](O)[C@H]4O)[C@@H]3CC[C@H]2C(=O)N1c1ccc(F)cc1F`, the composite z-score in [1] was -0.841; in assay [5] it was 0.245; in assay [7] it was -0.119; in assay [8] it was 0.575; in assay [9], 0.79; in [10], -0.113. Besides, the composite z-score in [11] was 0.406; in assay [12], -0.157; in [13], -0.445; in assay [15], 0.794; in [16] it was 0.703; in assay [17] it was 0.541. The composite z-score is 0.608 in [18], 0.451 in assay [19] and -0.114 in [20]. The z-score is -1.24 (inactive) in [2]; -0.114 (inactive) in assay [3]; -1.29 (inactive) in [4]; 0.645 (inactive) in assay [6]; -0.244 (inactive) in assay [14].

For the compound `C#C[C@@H](CC)O[Si](C#Cc1ccc(Oc2ccccc2)cc1)(C(C)C)C(C)C`, the composite z-score in assay [1] was 1.29; in assay [5], 0.964; in [7] it was -0.152; in [8] it was 0.269; in assay [9] it was 0.916; in assay [10], -0.0028. Also, the composite z-score is 0.301 in [11]; -0.137 in [12]; -0.225 in assay [13]; 0.706 in assay [15]; 0.777 in assay [16]; 0.185 in assay [17]. Besides, the figures for the composite z-score in assay [18], in assay [19] and in assay [20] were 0.773, 0.125 and 0.0324, respectively. Moreover, the z-score is 0.356 (inactive) in assay [2]; -0.951 (inactive) in assay [3]; 1 (inactive) in assay [4]; -0.44 (inactive) in assay [6]; -1.17 (inactive) in assay [14].

For the compound `CO[C@@H]1COC(=O)[C@@H]2CCCN2C(=O)[C@@H](C)COC(=O)[C@H](COCc2ccccc2)NC(=O)CC=C[C@H]1C`, the composite z-score is 0.705 in [1]; 0.445 in assay [5]; -0.236 in assay [7]; 0.529 in assay [8]; 0.554 in assay [9]; -0.198 in assay [10]. Moreover, the composite z-score in assay [11] is 0.385; in [12], -0.559; in assay [13], -0.664; in assay [15], 0.613; in assay [16] it was 0.575; in assay [17], 0.239. Further, the results for the composite z-score in assay [18], in [19] and in assay [20] were 0.478, 0.356 and -0.235, respectively. Further, the z-score in [2] is 0.953 (inactive); in [3], 0.263 (inactive); in [4] it was 0.458 (inactive); in [6] it was -1.99 (inactive); in [14], -0.425 (inactive).

Regarding `C=CC[C@@H]1C=C[C@H](ON=Cc2ccc(C(=O)N3[C@H](c4ccc(C)cc4)[C@@H](C)CC[C@H]3C(=O)OC)cc2)[C@@H](CO)O1`, the composite z-score is 0.537 in assay [1]; 0.531 in assay [5]; -0.0741 in [7]; 0.709 in [8]; 0.162 in assay [9]; -0.0223 in assay [10]. Moreover, the composite z-score in assay [11] was 0.608; in assay [12], -0.313; in assay [13] it was -0.422; in assay [15] it was 0.59; in assay [16] it was 0.363; in assay [17] it was 0.475. Moreover, the composite z-score in assay [18] came out at 0.609; in assay [19] it was 0.381; in [20], 0.694. Besides, the z-score in assay [2] is -1.33 (inactive); in assay [3] it was -0.119 (inactive); in [4], -0.733 (inactive); in assay [6] it was 1.35 (inactive); in [14], -0.0467 (inactive).
